# Results filed as inconclusive are left out. Calls of active or inactive are those of the source.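 Rule for the calls, unless noted: active = viability loss from added drug above about 55%, and viability with drug at most 40%, in both replicates (limit read from the data, passing the limit was not always enough); inconclusive = both conditions met in only one replicate; inactive = neither replicate meets both conditions.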
# Legend:
# [1] = reducers of endogenous Her2 protein level, primary screen, SKBR3 breast tumor cells, AlphaScreen, ATP viability (AID 461;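 active = Her2 level under about 52% in both replicate screens, with viability over 70% of control, limit read from the data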;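 for Her2 level: lower value means less Her2 protein in the cells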;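 for viability: percent of carrier control wells set as 100% viability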); details: 18-24 h, measured here: SKBR3 viability, ATP luminescence, at 10 µM
# [2] = molecular target: Receptor tyrosine-protein kinase erbB-2 (Homo sapiens) (UniProt P04626); experiment: as above; details: 18-24 h, at 10 µM, stronger effect = lower value
# [3] = SK-BR-3 cell growth inhibitors, pilot screen, 24 h, human (AID 572;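 active = viability at or below 10% of carrier control in both of two separate runs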;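 note: compound exposure lasted between 18 and 24 h rather than exactly 24 h; 100% = carrier-treated control wells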); details: SK-BR-3 viability, CellTiter-Glo luminescence, at 10 µM, stronger effect = lower value
# [4] = HUVEC growth inhibition – cell-based, human, primary screen (AID 575;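 active = viability at or below 30% in both replicate assays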;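 note: 100% = median of untreated cell wells with 0.1% DMSO on each plate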); details: HUVEC proliferation, CellTiter-Glo luminescence, 72 h; at 10 µM; stronger effect = lower value
# [5] = growth inhibitors of H69AR lung tumor, primary screen, human, duplicate replicates (AID 580;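 active = viability at or under a set limit in both replicates, limit being median viability minus 3 SD, cut at about 48% in these data, passing the limit was not always enough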;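 note: 100% = mean luminescence of untreated wells and 0% = no signal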); details: H69AR lung tumor cells viability, ATP luminescence, 72 h; at 10 µM; stronger effect = lower value
# [6] = reversal of MRP1-mediated doxorubicin resistance, pilot screen, H69AR cells, doxorubicin co-treatment (AID 601); details: CellTiter-Glo, 72 h, at 10 µM; for differential viability (reversal): stronger effect = higher value
# [7] = 384-well plate pilot, post-Golgi transport modulator project, inhibition of yeast transport mutant growth (AID 636; in the data active = inhibition above about 31%); details: absorbance 615 nm, about 18 h, stronger effect = higher value
# [8] = growth suppression of yeast trafficking mutant, preliminary HTS, modulators of trafficking downstream of Golgi apparatus project, 1536-format plate, OD 615 nm (AID 637; in the data active = inhibition above about 30%); details: yeast transport mutant growth, absorbance 615 nm, 18 h; stronger effect = higher value
# [9] = OD615 S. cerevisiae growth inhibition, permissive medium, pilot counter-assay, permissive growth control for S. cerevisiae lifespan shortening project (AID 705;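 active = growth inhibition above 25% in both replicates, a cutoff set 3 SD above the mean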); details: OD615, 24 h, at 10 µM, stronger effect = higher value
# [10] = Restrictive medium S. cerevisiae growth inhibition, OD615, pilot screen of yeast lifespan reduction project, restrictive growth control (AID 706;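 active = growth inhibition above a set limit, 3 SD over mean compound inhibition, in both replicates, cut at about 43% in these data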;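 note: modified DeaD lifespan yeast strain shifted to restrictive glucose medium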); details: OD615, 48 h, at 10 µM, stronger effect = higher value
# [11] = viability gain of MRP-1-high H69AR cells under doxorubicin, pilot screen, MRP-1 activator project, CellTiter-Glo, duplicate (AID 807;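 active = viability increase at or above a cutoff of the median across tested compounds plus 3 SD, cut at about 8.5% in these data, passing the limit was not always enough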;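 note: compound pretreatment 18-22 h then 72 h combined with doxorubicin; 0% = doxorubicin alone and 100% = vehicle without doxorubicin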); details: H69AR viability with doxorubicin, CellTiter-Glo luminescence; at 10 µM; stronger effect = higher value
# [12] = growth suppression of beta-catenin knockout HCT116, pilot screen, human colon tumor cells (AID 823;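 active = cell viability at or below a set limit in both duplicate runs, the limit being the all-compound median minus 4 SD, cut at about 23% in these data, passing the limit was not always enough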;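 note: 0% = wells killed by 20 µM Hyamine and 100% = untreated DMSO cell wells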); details: CellTiter-Glo, 60 h, at 10 µM, stronger effect = lower value
# [13] = growth suppression of PTEN-deleted HCT116, pilot screen, cell-based, HCT116 clonal line, CellTiter-Glo (AID 824;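 active = viability at or below 27.92% in each of two runs, the all-compound median minus 4 SD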;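 note: 0% = 20 µM Hyamine control and 100% = vehicle cell control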); details: 60 h, at 10 µM, stronger effect = lower value
# [14] = inhibitors of the yeast RAM network, pilot screen, dse1pr::URA3 reporter, 5-FOA selection (AID 869;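 active = inhibition over a set limit, the all-compound mean plus 3 SD, in both replicate runs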;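 note: 0% = DMSO wells with no growth and 100% = 10 µM 1-NA-PP1 with full growth; RAM network block rescues cells from 5-FOA so hits raise OD615 growth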); details: S. cerevisiae dse1pr::URA3 5-FOA growth, OD615, 2 d; at 10 µM; stronger effect = higher value; strain carries analog-sensitive mutant Cbk1 kinase
# [15] = RAM signaling pathway blockade in yeast – S. cerevisiae, Pdr1DBD-CYC8 efflux-inhibited sensitized strain, primary screen (AID 1298;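 active = RAM network inhibition above 8.4% in each of two replicates, 3 SD over the compound average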;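 note: 0% = DMSO untreated cells without growth and 100% = 10 µM 1-NA-PP1 full growth; higher means more yeast growth rescued from 5-FOA killing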); details: S. cerevisiae cbk1-as DSE1-URA3 strain, 5-FOA growth OD615, 2 d; at 50 µM; stronger effect = higher value
# [16] = H69AR cells + 2 uM doxorubicin, measured here: viability with 2 uM doxorubicin, stronger effect = lower value
# [17] = H69AR cells, compound alone cytotoxicity
# Receptor tyrosine-protein kinase erbB-2 (Homo sapiens), sequence (P04626 whole entry, looked up): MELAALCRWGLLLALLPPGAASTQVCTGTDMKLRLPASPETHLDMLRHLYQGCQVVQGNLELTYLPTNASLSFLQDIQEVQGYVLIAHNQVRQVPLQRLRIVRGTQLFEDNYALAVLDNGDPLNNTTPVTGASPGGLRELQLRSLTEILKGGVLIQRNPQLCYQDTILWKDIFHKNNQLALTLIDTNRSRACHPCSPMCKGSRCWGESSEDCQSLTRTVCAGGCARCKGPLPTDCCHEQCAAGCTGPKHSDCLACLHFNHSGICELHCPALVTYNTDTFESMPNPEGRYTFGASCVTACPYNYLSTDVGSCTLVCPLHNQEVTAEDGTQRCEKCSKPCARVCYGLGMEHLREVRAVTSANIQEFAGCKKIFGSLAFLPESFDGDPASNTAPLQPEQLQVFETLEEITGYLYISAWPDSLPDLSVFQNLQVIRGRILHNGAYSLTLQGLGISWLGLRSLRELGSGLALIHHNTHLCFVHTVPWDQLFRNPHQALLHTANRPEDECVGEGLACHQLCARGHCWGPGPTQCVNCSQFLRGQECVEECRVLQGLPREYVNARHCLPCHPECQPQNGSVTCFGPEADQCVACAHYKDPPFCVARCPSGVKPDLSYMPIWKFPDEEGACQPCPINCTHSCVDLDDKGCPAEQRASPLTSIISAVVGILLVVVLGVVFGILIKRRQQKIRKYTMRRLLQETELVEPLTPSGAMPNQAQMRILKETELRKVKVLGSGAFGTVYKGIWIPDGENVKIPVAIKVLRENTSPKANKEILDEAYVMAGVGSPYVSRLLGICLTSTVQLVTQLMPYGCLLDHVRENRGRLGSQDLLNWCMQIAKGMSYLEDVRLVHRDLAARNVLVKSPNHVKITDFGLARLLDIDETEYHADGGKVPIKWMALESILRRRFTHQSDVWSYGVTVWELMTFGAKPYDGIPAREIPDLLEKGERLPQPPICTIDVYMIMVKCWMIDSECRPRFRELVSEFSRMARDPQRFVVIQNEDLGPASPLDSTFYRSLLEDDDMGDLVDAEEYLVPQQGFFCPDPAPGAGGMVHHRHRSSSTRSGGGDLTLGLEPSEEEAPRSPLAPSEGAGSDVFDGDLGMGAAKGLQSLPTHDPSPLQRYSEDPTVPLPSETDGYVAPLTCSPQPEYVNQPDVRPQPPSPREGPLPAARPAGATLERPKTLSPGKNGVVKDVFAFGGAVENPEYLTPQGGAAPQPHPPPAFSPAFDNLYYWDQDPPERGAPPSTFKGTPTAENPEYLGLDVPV
smiles,measurement,setting,value
COc1ccc(OCc2nc(C#N)c(N3CCN(c4ccc(OC)cc4)CC3)o2)cc1,viability,[1],94%
same,Her2 level,[2],115% (inactive)
same,viability,[3],94% (inactive)
same,viability,[4],90.6% (inactive)
same,viability,[5],94% (inactive)
same,differential viability (reversal),[6]; H69AR cells + 2 uM doxorubicin,15% (inactive)
same,viability,[6]; [16],79%
same,viability,[6]; [17],94%
same,inhibition,[7],-3.07% (inactive)
same,inhibition,[8],-8.17% (inactive)
same,growth inhibition,[9],-0.985% (inactive)
same,growth inhibition,[10],-1.77% (inactive)
same,viability increase,[11],9.38% (active)
same,viability,[12],72.5% (inactive)
same,viability,[13],73.5% (inactive)
same,inhibition,[14],1.06% (inactive)
same,RAM network inhibition,[15],9.16% (inactive)
CN1CCN(CCCNC(=O)Cn2ncc3c4ccccc4n(C)c3c2=O)CC1,viability,[1],84%
same,Her2 level,[2],129% (inactive)
same,viability,[3],84% (inactive)
same,viability,[4],82.7% (inactive)
same,viability,[5],86% (inactive)
same,differential viability (reversal),[6]; H69AR cells + 2 uM doxorubicin,-8.1% (inactive)
same,viability,[6]; [16],94.1%
same,viability,[6]; [17],86%
same,inhibition,[7],1.15% (inactive)
same,inhibition,[8],10.8% (inactive)
same,growth inhibition,[9],-16.9% (inactive)
same,growth inhibition,[10],-28.7% (inactive)
same,viability increase,[11],-1.44% (inactive)
same,viability,[12],92.9% (inactive)
same,viability,[13],100% (inactive)
same,inhibition,[14],3.37% (inactive)
same,RAM network inhibition,[15],4.04% (inactive)
Cc1c(C(=O)NC2CC2)oc2ccc(S(=O)(=O)N3CCCCCC3)cc12,viability,[1],81.5%
same,Her2 level,[2],106% (inactive)
same,viability,[3],81.5% (inactive)
same,viability,[4],96.8% (inactive)
same,viability,[5],83% (inactive)
same,differential viability (reversal),[6]; H69AR cells + 2 uM doxorubicin,-14.2% (inactive)
same,viability,[6]; [16],97.1%
same,viability,[6]; [17],83%
same,inhibition,[7],-0.81% (inactive)
same,inhibition,[8],3.44% (inactive)
same,growth inhibition,[9],-7.49% (inactive)
same,growth inhibition,[10],6.7% (inactive)
same,viability increase,[11],3.84% (inactive)
same,viability,[12],92.9% (inactive)
same,viability,[13],90.8% (inactive)
same,inhibition,[14],0.26% (inactive)
same,RAM network inhibition,[15],4.34% (inactive)
CCOC(=O)C1CCCN(C(=O)c2ccc(CS(=O)(=O)c3ccc(Br)cc3)o2)C1 (stereo not drawn),viability,[1],85.5%
same,Her2 level,[2],102% (inactive)
same,viability,[3],85.5% (inactive)
same,viability,[4],79.5% (inactive)
same,viability,[5],95.6% (inactive)
same,differential viability (reversal),[6]; H69AR cells + 2 uM doxorubicin,-1.7% (inactive)
same,viability,[6]; [16],97.3%
same,viability,[6]; [17],95.6%
same,inhibition,[7],-2.93% (inactive)
same,inhibition,[8],-3.83% (inactive)
same,growth inhibition,[9],-9.14% (inactive)
same,growth inhibition,[10],-18.5% (inactive)
same,viability increase,[11],-1.86% (inactive)
same,viability,[12],100% (inactive)
same,viability,[13],98.6% (inactive)
same,inhibition,[14],1.39% (inactive)
same,RAM network inhibition,[15],3.92% (inactive)
CCOC(=O)N1CCN(C(=O)c2ccc3nc4ccsc4c(=O)n3c2)CC1,viability,[1],97.5%
same,Her2 level,[2],102% (inactive)
same,viability,[3],97.5% (inactive)
same,viability,[4],87.2% (inactive)
same,viability,[5],89.4% (inactive)
same,differential viability (reversal),[6]; H69AR cells + 2 uM doxorubicin,-1.36% (inactive)
same,viability,[6]; [16],90.8%
same,viability,[6]; [17],89.4%
same,inhibition,[7],-7.87% (inactive)
same,inhibition,[8],-6.39% (inactive)
same,growth inhibition,[9],5.57% (inactive)
same,growth inhibition,[10],7.09% (inactive)
same,viability increase,[11],-4.18% (inactive)
same,viability,[12],101% (inactive)
same,viability,[13],101% (inactive)
same,inhibition,[14],0.335% (inactive)
same,RAM network inhibition,[15],-0.16% (inactive)
O=C(Nc1cnn(Cc2ccc(Cl)cc2Cl)c1)c1noc2c1CCCC2,viability,[1],94.5%
same,Her2 level,[2],91.5% (inactive)
same,viability,[3],94.5% (inactive)
same,viability,[4],71.8% (inactive)
same,viability,[5],88.2% (inactive)
same,differential viability (reversal),[6]; H69AR cells + 2 uM doxorubicin,2.57% (inactive)
same,viability,[6]; [16],85.6%
same,viability,[6]; [17],88.2%
same,inhibition,[7],-0.13% (inactive)
same,inhibition,[8],-3.17% (inactive)
same,growth inhibition,[9],2.94% (inactive)
same,growth inhibition,[10],-1.65% (inactive)
same,viability increase,[11],-0.32% (inactive)
same,viability,[12],94.7% (inactive)
same,viability,[13],82.7% (inactive)
same,inhibition,[14],0.895% (inactive)
same,RAM network inhibition,[15],4.07% (inactive)
COc1cccc(C2CC(c3ccc(F)cc3)Nc3nc(N)nn32)c1 (stereo not drawn),viability,[1],100%
same,Her2 level,[2],106% (inactive)
same,viability,[3],100% (inactive)
same,viability,[4],99.9% (inactive)
same,viability,[5],103% (inactive)
same,differential viability (reversal),[6]; H69AR cells + 2 uM doxorubicin,3.04% (inactive)
same,viability,[6]; [16],99.9%
same,viability,[6]; [17],103%
same,inhibition,[7],-2.67% (inactive)
same,inhibition,[8],14.9% (inactive)
same,growth inhibition,[9],-3.78% (inactive)
same,growth inhibition,[10],4.35% (inactive)
same,viability increase,[11],-0.39% (inactive)
same,viability,[12],102% (inactive)
same,viability,[13],95.5% (inactive)
same,inhibition,[14],0.725% (inactive)
same,RAM network inhibition,[15],5.03% (inactive)
CCCn1c(NCc2cc(C)ccc2O)nc2ccccc21,viability,[1],94.5%
same,Her2 level,[2],106% (inactive)
same,viability,[3],94.5% (inactive)
same,viability,[4],69.4% (inactive)
same,viability,[5],77.9% (inactive)
same,differential viability (reversal),[6]; H69AR cells + 2 uM doxorubicin,1.94% (inactive)
same,viability,[6]; [16],76%
same,viability,[6]; [17],77.9%
same,inhibition,[7],-1.73% (inactive)
same,inhibition,[8],9.68% (inactive)
same,growth inhibition,[9],-4.45% (inactive)
same,growth inhibition,[10],-8.17% (inactive)
same,viability increase,[11],-4.6% (inactive)
same,viability,[12],53.6% (inactive)
same,viability,[13],60.1% (inactive)
same,inhibition,[14],-0.08% (inactive)
same,RAM network inhibition,[15],0.33% (inactive)
COc1ccc(S(=O)(=O)Cc2ccc(C(=O)N3CCN(c4ccccc4)CC3)o2)cc1,viability,[1],72.5%
same,Her2 level,[2],115% (inactive)
same,viability,[3],72.5% (inactive)
same,viability,[4],104% (inactive)
same,viability,[5],84.4% (inactive)
same,differential viability (reversal),[6]; H69AR cells + 2 uM doxorubicin,-1.7% (inactive)
same,viability,[6]; [16],86.1%
same,viability,[6]; [17],84.4%
same,inhibition,[7],-2.8% (inactive)
same,inhibition,[8],-7.5% (inactive)
same,growth inhibition,[9],-11.7% (inactive)
same,growth inhibition,[10],-18.9% (inactive)
same,viability increase,[11],-2.99% (inactive)
same,viability,[12],88.8% (inactive)
same,viability,[13],89.3% (inactive)
same,inhibition,[14],0.76% (inactive)
same,RAM network inhibition,[15],8.54% (inactive)
